This is part of a sample that, as a whole, favours compounds with a hit. Of some 83,000 tested, about 20% had one in any assay.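 Method: cells in 96-well plates; compound added at one concentration; 48 h incubation; percent growth measured; values under 10 scored active.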 Calls of active or inactive are those of the source.

One assay relates to HCT-15 colon. The assay is described as follows: NCI-60 one-dose screen, 48 h (100 = growth as untreated, 0 = no growth, -100 = all killed). The note with it: 10 µM unless noted.
Take `COc1cc(Cl)cc(-c2nn(-c3cccc(NC(=O)c4cc(C(F)(F)F)cc(C(F)(F)F)c4)c3)cc2-c2ccncc2)c1`: the growth is 58.6% (inactive).

For `O=C(Oc1ccccc1)C(Br)C(Br)c1ccccc1` (stereo unspecified), the growth was 95.4% (inactive).

Take `c1cc[n+](Cc2ccnc3ccccc23)cc1`: the growth is 64.3% (inactive).

On to `CCCCOP(=O)(OCCCC)C(C(=O)OCC)C(CC(=O)OCC)C(=O)OCC` (stereo unspecified), for which the growth is 86.4% (inactive).

For the molecule `CCCCCc1c(C)[nH]c(/C=C2\N=C(c3ccc[nH]3)C=C2Oc2ccccc2)c1C`, the growth was -99.5% [100 µM] (active).

On to `c1ccc(-c2n(Cc3ccc4ccccc4c3)cc[n+]2Cc2ccc3ccccc3c2)cc1`, for which the growth is 15.2% (inactive).

In the case of `CC[C@@H](c1ccc(O)c(O)c1)[C@@H](CC)c1ccc(O)c(O)c1`, the growth was 58.1% (inactive).

As for `O=C(Nc1ccccc1S)c1ccccc1`, the growth is 108% (inactive).

Regarding `Cc1sc2nc(NCc3ccccc3)[nH]c(=O)c2c1C`, the growth was 33.2% (inactive).

With `CCCCCCCCCCNCCSS(=O)(=O)O`, the growth is 86.4% (inactive).

For the molecule `O=C1CSC(c2ccccc2Cl)N1c1nnc(Cn2nnc3ccccc32)o1` (stereo unspecified), the growth was 74.8% (inactive).

Take `O=C(Nc1nc(-c2ccc(Cl)cc2)cs1)c1cc(-c2ccc(Br)cc2)nc2ccc(Cl)cc12`: the growth is 10.8% (inactive).

For the molecule `C[C@]12CC[C@H](O)CC1=CC[C@@H]1[C@@H]2CC[C@]2(C)C(c3cccnc3)=CC[C@@H]12`, the growth was 56.8% (inactive).

As for `Nc1nc2c(c(=O)[nH]1)C1(C(=O)Nc3ccccc31)c1c(nc(N)[nH]c1=O)N2`, the growth is 105% (inactive).

With `C=C1CC[C@@H]2[C@](C)(COC(C)=O)[C@H](OC(C)=O)CC[C@@]2(C)[C@@H]1CC(NCc1ccccc1)C1=CCOC1=O` (stereo partly specified), the growth is 41% (inactive).

For `CCN(CC)c1ccc(/C=C/C(=O)c2cccc(NS(C)(=O)=O)c2)cc1`, the growth is 27.8% (inactive).

Consider `COc1cc(-c2nnc(-c3nc(-c4cc(OC)c(OC)c(OC)c4)n4ccccc34)o2)ccc1N`, for which the growth was 64.5% (inactive).

For `CCSc1nc(Nc2ccc(S(=O)(=O)Nc3ccon3)cc2)c(C#N)c(-c2cccc(Br)c2)n1`, the growth was 87.3% (inactive).

Take `Cc1ccc(C2=NNC(c3sc(Cl)nc3Cl)C2)cc1` (stereo unspecified): the growth was 77.3% (inactive).

For the molecule `COc1cc(/C=C\C(C)=N\Nc2ccccc2)ccc1O`, the growth was 75.4% (inactive).

As for `CC(=O)Nc1c(Cl)cc2c(c1Cl)Cc1cc([N+](=O)[O-])ccc1-2`, the growth is 101% (inactive).

For `CCOC(=O)C(Br)=P(c1ccccc1)(c1ccccc1)c1ccccc1`, the growth was 102% (inactive).

For the molecule `Cc1[nH]ccc2cc3nc4ccccc4c3cc12`, the growth was 20.3% (inactive).

Regarding `COc1ccc(-c2cc(-c3nnc(SCC(=O)Nc4ccc(C(C)=O)cc4)n3-c3ccccc3)c3ccccc3n2)cc1OC`, the growth was 102% (inactive).

On to `COc1ccccc1NC(=O)c1sc2nc3c(cc2c1N)C(=O)CCC3`, for which the growth was 47.3% (inactive).

Consider `CC1(C)CC2(C)CC(=O)C1C(C(=O)O)C2C(=O)O` (stereo unspecified), for which the growth is 110% (inactive).

As for `C(=C1c2ccccc2-c2ccccc21)c1ccncc1`, the growth is 26.9% (inactive).

For `COc1cccc(N2CCN(c3cccc(C)n3)CC2)c1`, the growth was 105% (inactive).

As to `Cc1ccc(NC(=O)c2sc3nc4c(cc3c2N)C(=O)CCC4)cc1`, the growth is 58.6% (inactive).

As for `Nc1ccc(Oc2c(F)c(F)c(Oc3ccc(N)cc3)c(F)c2F)cc1`, the growth is 86.7% (inactive).

Regarding `CN(C)CCC(=O)Nc1ccc(-n2cc(-c3cccc(NC(=S)Nc4cccc(-c5cn(-c6ccc(NC(=O)CCN(C)C)cc6)nn5)c4)c3)nn2)cc1`, the growth is 92.5% (inactive).

For the molecule `O=C1c2cc3c(cc2-c2c1c1ccc(Cl)cc1c(=O)n2CCCNCCO)OCO3`, the growth is -78.3% (active).

Regarding `O=C(CSc1nnc(-c2cc(-c3ccccc3)nc3ccccc23)o1)c1ccc(Br)cc1`, the growth is 109% (inactive).

In the case of `O=c1ncc(-c2ccc(C(F)(F)F)cc2)c(NC2CCCCCC2)[nH]1`, the growth is 103% (inactive).

As for `CCc1ccc(-c2nc(SCC(=O)NC3CCCCC3)n[nH]2)cc1`, the growth was 88.6% (inactive).

Turning to `COc1ccc(C(=O)/C=C/c2ccc(C)cc2)cc1OC`, the growth is 46.9% (inactive).

Another assay relates to HT29 colon. Described as above. The settings on record: 10 µM unless noted.
For the molecule `COc1ccc(-c2cnc(SCC(=O)Nc3ccc(-c4nc5ccccc5s4)cc3)n2-c2ccc(OC)cc2)cc1`, the growth is 92.7% (inactive).

As to `NS(=O)(=O)c1ccc(-n2ncc3c(SCc4ccccc4)ncnc32)cc1`, the growth is 94.1% (inactive).

Take `CC(=O)N1N=C(c2ccc(Nc3nc(NCCO)nc(NCCO)n3)cc2)CC1c1ccc(Cl)cc1` (stereo unspecified): the growth is 86.8% (inactive).

The next assay concerns SNB-75 CNS. The assay is described as above. The settings on record: 10 µM unless noted.
In the case of `COc1cc(Cl)cc(-c2nn(-c3cccc(NC(=O)c4cc(C(F)(F)F)cc(C(F)(F)F)c4)c3)cc2-c2ccncc2)c1`, the growth was 60.8% (inactive).

Consider `O=C(Oc1ccccc1)C(Br)C(Br)c1ccccc1` (stereo unspecified), for which the growth is 110% (inactive).

For `c1cc[n+](Cc2ccnc3ccccc23)cc1`, the growth is 53.6% (inactive).

As to `CCCCOP(=O)(OCCCC)C(C(=O)OCC)C(CC(=O)OCC)C(=O)OCC` (stereo unspecified), the growth was 59.9% (inactive).

Consider `c1ccc(-c2n(Cc3ccc4ccccc4c3)cc[n+]2Cc2ccc3ccccc3c2)cc1`, for which the growth is -29.5% (active).

Turning to `CC[C@@H](c1ccc(O)c(O)c1)[C@@H](CC)c1ccc(O)c(O)c1`, the growth is 82.4% (inactive).

On to `COc1ccc(-c2cnc(SCC(=O)Nc3ccc(-c4nc5ccccc5s4)cc3)n2-c2ccc(OC)cc2)cc1`, for which the growth was 93.5% (inactive).

For the molecule `O=C(Nc1ccccc1S)c1ccccc1`, the growth is 81.7% (inactive).

In the case of `CCCCCCCCCCNCCSS(=O)(=O)O`, the growth is 96.1% (inactive).

Turning to `O=C(Nc1nc(-c2ccc(Cl)cc2)cs1)c1cc(-c2ccc(Br)cc2)nc2ccc(Cl)cc12`, the growth was 32.7% (inactive).

On to `NS(=O)(=O)c1ccc(-n2ncc3c(SCc4ccccc4)ncnc32)cc1`, for which the growth was 102% (inactive).

With `C[C@]12CC[C@H](O)CC1=CC[C@@H]1[C@@H]2CC[C@]2(C)C(c3cccnc3)=CC[C@@H]12`, the growth was 52.4% (inactive).

In the case of `Nc1nc2c(c(=O)[nH]1)C1(C(=O)Nc3ccccc31)c1c(nc(N)[nH]c1=O)N2`, the growth is 91.5% (inactive).

`C=C1CC[C@@H]2[C@](C)(COC(C)=O)[C@H](OC(C)=O)CC[C@@]2(C)[C@@H]1CC(NCc1ccccc1)C1=CCOC1=O` (stereo partly specified): the growth was 76.9% (inactive).

For the molecule `CCN(CC)c1ccc(/C=C/C(=O)c2cccc(NS(C)(=O)=O)c2)cc1`, the growth was 48.4% (inactive).

Take `COc1cc(-c2nnc(-c3nc(-c4cc(OC)c(OC)c(OC)c4)n4ccccc34)o2)ccc1N`: the growth is 75% (inactive).

For `CCSc1nc(Nc2ccc(S(=O)(=O)Nc3ccon3)cc2)c(C#N)c(-c2cccc(Br)c2)n1`, the growth is 93.3% (inactive).

With `Cc1ccc(C2=NNC(c3sc(Cl)nc3Cl)C2)cc1` (stereo unspecified), the growth is 96% (inactive).

In the case of `COc1cc(/C=C\C(C)=N\Nc2ccccc2)ccc1O`, the growth was 98.7% (inactive).

`CC(=O)Nc1c(Cl)cc2c(c1Cl)Cc1cc([N+](=O)[O-])ccc1-2`: the growth is 36.6% (inactive).

`CCOC(=O)C(Br)=P(c1ccccc1)(c1ccccc1)c1ccccc1`: the growth was 118% (inactive).

Consider `Cc1[nH]ccc2cc3nc4ccccc4c3cc12`, for which the growth was 40% (inactive).

As for `COc1ccc(-c2cc(-c3nnc(SCC(=O)Nc4ccc(C(C)=O)cc4)n3-c3ccccc3)c3ccccc3n2)cc1OC`, the growth is 102% (inactive).

For the molecule `CC(=O)N1N=C(c2ccc(Nc3nc(NCCO)nc(NCCO)n3)cc2)CC1c1ccc(Cl)cc1` (stereo unspecified), the growth is 84.7% (inactive).

As for `COc1ccccc1NC(=O)c1sc2nc3c(cc2c1N)C(=O)CCC3`, the growth was 56.6% (inactive).

Consider `COc1cccc(N2CCN(c3cccc(C)n3)CC2)c1`, for which the growth was 133% (inactive).

Consider `Cc1ccc(NC(=O)c2sc3nc4c(cc3c2N)C(=O)CCC4)cc1`, for which the growth is 86.3% (inactive).

Consider `CN(C)CCC(=O)Nc1ccc(-n2cc(-c3cccc(NC(=S)Nc4cccc(-c5cn(-c6ccc(NC(=O)CCN(C)C)cc6)nn5)c4)c3)nn2)cc1`, for which the growth is 119% (inactive).

As for `O=C1c2cc3c(cc2-c2c1c1ccc(Cl)cc1c(=O)n2CCCNCCO)OCO3`, the growth was -88.8% (active).

As to `O=c1ncc(-c2ccc(C(F)(F)F)cc2)c(NC2CCCCCC2)[nH]1`, the growth was 87% (inactive).

Consider `CCc1ccc(-c2nc(SCC(=O)NC3CCCCC3)n[nH]2)cc1`, for which the growth is 85.4% (inactive).

Take `COc1ccc(C(=O)/C=C/c2ccc(C)cc2)cc1OC`: the growth was 64.9% (inactive).

The values above are taken from PubChem BioAssay (NCI).
